Reference: PubChem BioAssay (NCATS)
Inconclusive results are not listed. A call without a number means that no potency is given here. Active and inactive are the calls of the source. Calls follow the shape of the dose curve; as a rule, active = well fitted curve in the direction sought with a large enough effect; inconclusive = small, poorly fitted or top-dose-only effect, or another doubt; inactive = no such curve, though single readings can be large; an effect the other way counts as inactive or inconclusive.

Target: Alpha-galactosidase (Coffea arabica) (UniProt Q42656)
Sequence (Q42656 whole entry, looked up): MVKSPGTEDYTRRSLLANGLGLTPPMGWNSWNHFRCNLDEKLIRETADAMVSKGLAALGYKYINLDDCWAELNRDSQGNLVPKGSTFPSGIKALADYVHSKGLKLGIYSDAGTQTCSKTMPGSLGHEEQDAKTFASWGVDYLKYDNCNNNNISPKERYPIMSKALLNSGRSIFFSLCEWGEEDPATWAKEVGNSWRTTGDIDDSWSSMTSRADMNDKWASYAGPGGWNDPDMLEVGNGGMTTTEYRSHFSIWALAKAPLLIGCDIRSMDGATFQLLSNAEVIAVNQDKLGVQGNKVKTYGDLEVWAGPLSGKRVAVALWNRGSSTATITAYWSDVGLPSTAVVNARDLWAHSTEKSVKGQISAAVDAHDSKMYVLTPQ
Experiment: Counterscreen for Glucocerebrosidase Inhibitors: qHTS Assay for Coffee Bean alpha-Galactosidase at pH 4.5 (AID 957)
Conditions: purified coffee bean alpha-galactosidase, fluorogenic substrate; series mostly up to 76.9 µM
Method in brief: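 Quantitative HTS of compounds (0.7 nM to 77 uM) against coffee bean alpha-galactosidase at pH 4.5, measuring 4-methylumbelliferone fluorescence released from 80 uM substrate.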
In the case of `NC12CC3CC(CC(C3)C1)C2`, the outcome is reported as “inactive”.
With `Nc1nc2c(ncn2COCCO)c(=O)[nH]1` the outcome was “inactive”.
For `CC(=O)CCCCn1c(=O)c2c(ncn2C)n(C)c1=O`, the outcome was “inactive”.
For `O=c1n(CCCN2CCN(c3cccc(Cl)c3)CC2)nc2ccccn12`, the outcome was “inactive”.
In the case of `CN(C)CCC=C1c2ccccc2C=Cc2ccccc21`, the outcome is reported as “inactive”.
For `CN1CCN(C2=Nc3cc(Cl)ccc3Nc3ccccc32)CC1`, the outcome was “inactive”.
In the case of `CN(C)c1nc(N(C)C)nc(N(C)C)n1`, the outcome is reported as “inactive”.
For `O=c1c(O)c(-c2ccc(O)c(O)c2)oc2cc(O)cc(O)c12`, the outcome was “inactive”.
In the case of `CNCCCN1c2ccccc2CCc2ccccc21`, the outcome is reported as “inactive”.
For `NS(=O)(=O)c1cc2c(cc1Cl)NC=NS2(=O)=O`, the outcome was “inactive”.
In the case of `CNCCCC1c2ccccc2C=Cc2ccccc21`, the outcome is reported as “inactive”.
For `CCCCc1oc2ccccc2c1C(=O)c1cc(I)c(OCCN(CC)CC)c(I)c1`, the outcome was “inactive”.
With `NNCCc1ccccc1` the outcome was “inactive”.
In the case of `COC(=O)Nc1nc2ccc(C(=O)c3cccs3)cc2[nH]1`, the outcome is reported as “inactive”.
In the case of `Nc1nc(N)c2nc(-c3ccccc3)c(N)nc2n1`, the outcome is reported as “inactive”.
For `CC(C)(C)NC(=O)[C@H]1CC[C@H]2[C@@H]3CC[C@H]4NC(=O)C=C[C@]4(C)[C@H]3CC[C@]12C`, the outcome was “inactive”.
For `CN1CCC[C@@H]1CCO[C@](C)(c1ccccc1)c1ccc(Cl)cc1`, the outcome was “inactive”.
In the case of `NS(=O)(=O)Cc1noc2ccccc12`, the outcome is reported as “inactive”.
In the case of `Cc1cn([C@H]2C=C[C@@H](CO)O2)c(=O)[nH]c1=O`, the outcome is reported as “inactive”.
With `O=NN(CCCl)C(=O)NCCCl` the outcome was “inactive”.
For `OCCN1CCN(CCCN2c3ccccc3Sc3ccc(C(F)(F)F)cc32)CC1`, the outcome was “inactive”.
For `CC[N+](CC)(CC)CC`, the outcome was “inactive”.
For `CC/C(=C(\c1ccccc1)c1ccc(OCCN(C)C)cc1)c1ccccc1`, the outcome was “inactive”.
For `CN(Cc1cnc2nc(N)nc(N)c2n1)c1ccc(C(=O)N[C@@H](CCC(=O)O)C(=O)O)cc1`, the outcome was “inactive”.
With `CN(C)CCCN1c2ccccc2Sc2ccc(Cl)cc21` the outcome was “inactive”.
With `Nc1nnc(-c2cccc(Cl)c2Cl)c(N)n1` the outcome was “inactive”.
For `CN(C)CCC=C1c2ccccc2CCc2ccccc21`, the outcome was “inactive”.

Tested on: not listed separately
Experiment: MultiTox-Fluor Cytotoxicity Assay - LYMP1-002 - Dead Cells (AID 960); also: potency is read from the fitted curve at half-maximal effect; nearly all actives have a fitted effect of over 60% in size
Conditions: LYMP1-002 lymphoblastoid cells, dead-cell protease fluorescence; series mostly up to 46.1 µM
Method in brief: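 Concentration-dependent increases in membrane-leaked protease activity are quantified in LYMP1-002 cells after 16 hr treatment; values are normalized against DMSO and tetraoctylammonium bromide (15 uM) controls and AC50 derived by Hill modeling.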
With `CC(C)C(=O)Nc1ccc([N+](=O)[O-])c(C(F)(F)F)c1` the Potency was 15.8 µM (active).
In the case of `Cc1c(O)cccc1C(=O)N[C@@H](CSc1ccccc1)[C@H](O)CN1C[C@H]2CCCC[C@H]2C[C@H]1C(=O)NC(C)(C)C`, the Potency is reported as 31.6 µM (active).
For `CN(C)CCC=C1c2ccccc2CCc2ccccc21`, the Potency was 25.1 µM (active).
